# According to PubChem BioAssay (Tox21):
# Values joined by “and” are separate entries in the source; they are usually repeats but may differ in a detail not shown here. Equal values may be shown once. A number with no mark means an inactive call. Inconclusive results are not listed. Where a call stands in place of a potency, no number is given. Active and inactive are the calls of the source. Unless noted, calls come from the whole dose curve; as a rule, active = well fitted curve in the direction sought with a large enough effect in the repeat runs; inconclusive = weak or mixed curves; inactive = no such curve, though single readings can be large; an effect the other way counts as inactive or inconclusive.
# Assays:
# [1] = qHTS assay for small molecule agonists of the p53 signaling pathway (AID 651631; calls by dose curve; note: nearly all actives have a fitted effect of over 15% in size; note: potency is the fitted concentration of half-maximal effect)
# Summary of the method: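 Agonist mode screen using a stably integrated beta-lactamase gene under p53 response elements in HCT-116 cells. Compound exposure lasts 16 h at 37 °C; fluorescence intensity is measured following 2 h FRET substrate loading.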
# [2] = qHTS assay for small molecule agonists of the p53 signaling pathway - cell viability (AID 651633; calls by dose curve; note: nearly all actives have a fitted effect of over 30% in size; note: potency is the fitted concentration of half-maximal effect)
# Summary of the method: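 Viability counter-read: CellTiter-Glo luminescence (30 min, room temperature) in the same p53RE-bla plates. These plates had been exposed to compounds for 16 h at 37 C.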
# [3] = qHTS assay for small molecules that induce genotoxicity in human embryonic kidney cells expressing luciferase-tagged ATAD5 - cell viability (AID 651634; calls by dose curve; note: nearly all actives have a fitted effect of over 25% in size; note: potency is the fitted concentration of half-maximal effect)
# Summary of the method: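 15.5 hr compound or vehicle exposure of HEK293T cells expressing luciferase-tagged ATAD5 at 37C; live-cell protease activity is read by fluorescence after 30 min of CellTiter-Fluor.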
# [4] = qHTS assay for small molecule disruptors of the mitochondrial membrane potential - cell viability (AID 720634; calls by dose curve;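 note: human HepG2 liver cancer cells; series mostly up to about 83 µM; nearly all actives have a fitted effect of over 20% in size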)
# Summary of the method: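 In this qHTS format, HepG2 cells plated overnight were pinned with compound, incubated 1 hr, and assayed for ATP luminescence with CellTiter-Glo after m-MPI dye addition.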
# [5] = qHTS assay for small molecule disruptors of the mitochondrial membrane potential (AID 720635); note: potency is the fitted concentration of half-maximal effect
# Summary of the method: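 Mitochondrial membrane potential tracked with Mito-MPS dye, red aggregates (ex 540/em 590 nm) against green monomers (ex 490/em 535 nm). Compound treatment 1 hr at 37C, dye 30 min in HepG2.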
# [6] = qHTS assay to test for compound auto fluorescence at 535 nm (green) in HepG2 cells (AID 720675)
# [7] = qHTS assay to test for compound auto fluorescence at 460 nm (blue) in HEK293 cells (AID 720678)
# Summary of the method: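 Intrinsic compound fluorescence is recorded in live HEK293 cultures after overnight incubation at 37C, 5% CO2, using excitation 405 nm and emission 460 nm. Values are referenced to triamterene.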
# [8] = qHTS assay to test for compound auto fluorescence at 535 nm (green) in HEK293 cells (AID 720680)
# [9] = qHTS assay to test for compound auto fluorescence at 535 nm (green) in HEK293 cell free culture (AID 720682)
# Summary of the method: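 No cells present: wells hold DMEM supplemented with 10% FBS, into which compound or vehicle is pinned. Green emission is then recorded (485 nm excitation, 535 nm emission) and scaled to fluorescein.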
# [10] = qHTS assay to test for compound auto fluorescence at 590 nm (red) in HEK293 cell free culture (AID 720683)
# Summary of the method: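 Red-channel autofluorescence of compounds in culture medium (DMEM, 10% FBS), no cells, measured at 540/590 nm. Rose Bengal sodium is the reference fluorophore for equivalence.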
# [11] = qHTS assay to test for compound auto fluorescence at 460 nm (blue) in HepG2 cell free culture (AID 720685)
# Summary of the method: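 Cell-free plates of MEM plus 10% FBS received 23 nL compound or DMSO vehicle; blue-channel (405/460 nm) intensity scored against triamterene as reference fluorophore.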
# [12] = qHTS assay to test for compound auto fluorescence at 535 nm (green) in HepG2 cell free culture (AID 720686)
# [13] = qHTS assay to test for compound auto fluorescence at 460 nm (blue) in HepG2 cells (AID 720687)
# Summary of the method: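 Blue-channel autofluorescence (Ex/Em 405/460 nm, triamterene-equivalent) was measured after 1 hr compound exposure at 37 C, 5% CO2. Cells were HepG2, plated overnight at 37 C in MEM plus 10% FBS.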
# [14] = target: Glucocorticoid receptor (Homo sapiens) (UniProt P04150); test: qHTS assay to identify small molecule agonists of the glucocorticoid receptor (GR) signaling pathway (AID 720691; active = well fitted activation curve with a large enough effect in the signal ratio in the repeat runs, not every such curve was filed as active; the % refers to the signal ratio)
# Glucocorticoid receptor (Homo sapiens), sequence (P04150 whole entry, looked up): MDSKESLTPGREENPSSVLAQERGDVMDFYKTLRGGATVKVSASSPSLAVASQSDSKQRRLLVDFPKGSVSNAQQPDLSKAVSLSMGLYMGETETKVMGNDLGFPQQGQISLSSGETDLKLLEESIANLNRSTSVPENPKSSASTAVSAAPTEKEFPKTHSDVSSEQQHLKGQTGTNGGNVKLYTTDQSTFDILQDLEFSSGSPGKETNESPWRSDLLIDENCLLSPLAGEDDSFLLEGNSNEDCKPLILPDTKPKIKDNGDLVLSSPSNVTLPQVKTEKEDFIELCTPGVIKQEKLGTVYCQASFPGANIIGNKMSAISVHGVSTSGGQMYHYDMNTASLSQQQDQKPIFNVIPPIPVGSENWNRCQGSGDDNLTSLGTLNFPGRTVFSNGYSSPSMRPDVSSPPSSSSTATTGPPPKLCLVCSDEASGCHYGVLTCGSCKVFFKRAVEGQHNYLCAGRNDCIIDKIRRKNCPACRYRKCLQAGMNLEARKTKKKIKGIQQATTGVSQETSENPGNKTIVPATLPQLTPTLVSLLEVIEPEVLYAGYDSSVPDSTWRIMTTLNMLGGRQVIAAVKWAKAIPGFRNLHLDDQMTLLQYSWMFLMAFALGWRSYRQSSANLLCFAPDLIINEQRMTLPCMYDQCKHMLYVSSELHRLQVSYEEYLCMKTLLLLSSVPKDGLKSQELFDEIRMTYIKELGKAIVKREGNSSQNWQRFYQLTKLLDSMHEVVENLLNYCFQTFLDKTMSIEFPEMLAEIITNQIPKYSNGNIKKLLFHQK
# Summary of the method: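 Measures GR pathway activation through a GRE-beta-lactamase reporter stably integrated in HeLa cells, with 18 h compound treatment at 37 C and fluorescence detection using a FRET substrate.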
# [15] = target: Glucocorticoid receptor (Homo sapiens) (UniProt P04150); test: qHTS assay to identify small molecule antagonists of the glucocorticoid receptor (GR) signaling pathway (AID 720692; active = well fitted inhibition curve with a large enough effect in the signal ratio in the repeat runs, not every such curve was filed as active; the % refers to the signal ratio)
# Summary of the method: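 Tox21 10K library screened in concentration-response for blockade of dexamethasone (5 nM final)-induced GRE-bla reporter activity in HeLa cells; 18 h treatment, fluorescence read.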
# [16] = qHTS assay for small molecules that induce genotoxicity in human embryonic kidney cells expressing luciferase-tagged ATAD5 (AID 651632); note: nearly all actives have a fitted effect of over 15% in size; note: potency is the fitted concentration of half-maximal effect
# Summary of the method: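 Concentration-response screen for ATAD5 upregulation in HEK293T luciferase reporter cells; 16 hr treatment at 37C, then luminescence after 30 min with Amplite at room temperature.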
# [17] = qHTS assay to test for compound auto fluorescence at 590 nm (red) in HepG2 cells (AID 720674)
# Summary of the method: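 We screened compounds on adherent HepG2 cells, incubating them for an hour at 37 C in 5% CO2 before reading emission at 590 nm under 540 nm excitation; values reflect equivalence to Rose Bengal sodium fluorescence.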
# [18] = qHTS assay to test for compound auto fluorescence at 460 nm (blue) in HEK293 cell free culture (AID 720681)
# Summary of the method: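 Blue fluorescence (Ex 405/Em 460 nm, triamterene-equivalent) was read immediately after pin transfer of compound or DMSO into medium (DMEM, 10% FBS) without cells.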
# [19] = qHTS assay to test for compound auto fluorescence at 590 nm (red) in HEK293 cells (AID 720679)
# Summary of the method: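 Red autofluorescence, HEK293 cells: 2,000 cells/well; attach 4-5 hr 37C; add 23 nL cpd or DMSO; incubate o/n 37C 5% CO2; read Ex540/Em590; Rose Bengal sodium reference.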
# [20] = qHTS assay to test for compound auto fluorescence at 590 nm (red) in HepG2 cell free culture (AID 720684)
# Summary of the method: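 Cell-free; medium MEM + 10% FBS; compound or DMSO added by pintool; read Ex 540/Em 590 nm; Rose Bengal sodium as red reference fluorophore.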
smiles,measurement,setting,value
CC/C=C1/OC(=O)c2ccccc21,Potency,[1],inactive
same,Potency,[2],inactive
same,Potency,[3],inactive
same,Potency,[4],inactive
same,Potency,[5],inactive
same,outcome,[6],inactive
same,Potency,[7],inactive
same,outcome,[8],inactive
same,outcome,[9],inactive
same,outcome,[10],inactive
same,Potency,[11],inactive
same,outcome,[12],inactive
same,Potency,[13],inactive
same,Potency,[14],inactive
same,Potency,[15],inactive
CCC1(CO)COCOC1,Potency,[1],inactive
same,Potency,[16],inactive
same,Potency,[2],inactive
same,Potency,[3],inactive
same,Potency,[4],inactive
same,outcome,[17],inactive
same,outcome,[6],inactive
same,Potency,[7],inactive
same,Potency,[18],inactive
same,outcome,[9],inactive
same,outcome,[10],inactive
same,Potency,[11],inactive
same,outcome,[12],inactive
same,Potency,[13],inactive
same,Potency,[14],inactive
same,Potency,[15],inactive
O=c1c(O)c(-c2ccc(O)cc2)oc2cc(O)cc(O)c12,Potency,[1],inactive
same,Potency,[2],inactive
same,Potency,[3],inactive
same,Potency,[4],inactive
same,Potency,[5],3.84 µM (active) and 328 nM (active)
same,outcome,[6],inactive
same,Potency,[7],inactive
same,outcome,[19],inactive
same,outcome,[8],inactive
same,Potency,[18],inactive
same,outcome,[9],inactive
same,outcome,[10],inactive
same,outcome,[20],inactive
same,Potency,[11],inactive
same,outcome,[12],inactive
same,Potency,[13],inactive
same,Potency,[14],inactive
O=C=Nc1cccc(C(F)(F)F)c1,Potency,[1],inactive
same,Potency,[16],inactive
same,Potency,[2],inactive
same,Potency,[3],inactive
same,Potency,[5],2.15 µM (active)
same,outcome,[17],inactive
same,outcome,[6],inactive
same,Potency,[7],inactive
same,outcome,[19],inactive
same,outcome,[8],inactive
same,outcome,[9],inactive
same,outcome,[10],inactive
same,outcome,[20],inactive
same,Potency,[11],inactive
same,outcome,[12],inactive
same,Potency,[13],inactive
same,Potency,[14],inactive
O=C1c2ccccc2C(=O)c2c(O)c(O)cc(O)c21,Potency,[1],inactive
same,Potency,[16],inactive
same,Potency,[2],inactive
same,Potency,[4],inactive
same,Potency,[5],27.3 µM (active)
same,outcome,[17],inactive
same,outcome,[6],inactive
same,Potency,[7],inactive
same,outcome,[19],inactive
same,outcome,[8],inactive
same,outcome,[9],inactive
same,Potency,[11],inactive
same,outcome,[12],inactive
same,Potency,[13],inactive
O=C=Nc1ccc(Cl)c(Cl)c1,Potency,[1],inactive
same,Potency,[2],inactive
same,Potency,[5],7.57 µM (active)
same,outcome,[17],inactive
same,outcome,[6],inactive
same,Potency,[7],inactive
same,outcome,[19],inactive
same,outcome,[8],inactive
same,Potency,[18],inactive
same,outcome,[9],inactive
same,outcome,[10],inactive
same,outcome,[20],inactive
same,Potency,[11],inactive
same,outcome,[12],inactive
same,Potency,[13],inactive
OC(CCN1CCCC1)(c1ccccc1)C1CCCCC1 (stereo not drawn),Potency,[1],inactive
same,Potency,[16],inactive
same,Potency,[2],inactive
same,Potency,[3],inactive
same,Potency,[4],inactive
same,"fluorescence, % of fluorescein control",[6],0.0313% [at 18.6 µM]
same,"fluorescence, % of triamterene",[7],0.0017% [at 18.6 µM]
same,"fluorescence, % of fluorescent control",[19],-0.0138% [at 18.6 µM]
same,"fluorescence, % of fluorescein",[8],6.8e-05% [at 18.6 µM]
same,"fluorescence, % of fluorescent control",[18],-0.0085% [at 18.6 µM]
same,activity change,[9],0.0202% [at 18.6 µM]
same,"fluorescence, % of fluorescent control",[10],-0.206% [at 18.6 µM]
same,"fluorescence, % of Rose Bengal",[20],-0.161% [at 18.6 µM]
same,"fluorescence, % of fluorescent control",[11],0.0206% [at 18.6 µM]
same,"fluorescence, % of fluorescein control",[12],-0.0329% [at 18.6 µM]
same,"fluorescence, % of fluorescent control",[13],0.0411% [at 18.6 µM]
same,Potency,[15],inactive
CC(C)COCC(CN(Cc1ccccc1)c1ccccc1)N1CCCC1 (stereo not drawn),Potency,[1],13.3 µM (active)
same,Potency,[16],inactive
same,Potency,[2],11.9 µM (active)
same,Potency,[3],9.44 µM (active)
same,outcome,[17],inactive
same,outcome,[6],inactive
same,Potency,[7],inactive
same,outcome,[8],inactive
same,Potency,[18],inactive
same,outcome,[9],inactive
same,outcome,[10],inactive
same,outcome,[20],inactive
same,Potency,[11],inactive
same,outcome,[12],inactive
same,Potency,[13],inactive
same,Potency,[14],inactive
C1C[C@@H]2[C@H]3CC[C@H](C3)[C@@H]2C1,Potency,[1],inactive
same,Potency,[16],inactive
same,Potency,[2],inactive
same,Potency,[3],inactive
same,Potency,[4],inactive
same,outcome,[17],inactive
same,outcome,[6],inactive
same,outcome,[8],inactive
same,Potency,[18],inactive
same,outcome,[9],inactive
same,outcome,[10],inactive
same,outcome,[20],inactive
same,Potency,[11],inactive
same,outcome,[12],inactive
same,Potency,[13],inactive
CCC(=O)OC,Potency,[1],inactive
same,Potency,[16],inactive
same,Potency,[2],inactive
same,Potency,[3],inactive
same,Potency,[4],inactive
same,outcome,[17],inactive
same,outcome,[6],inactive
same,Potency,[7],inactive
same,outcome,[8],inactive
same,Potency,[18],inactive
same,outcome,[9],inactive
same,outcome,[10],inactive
same,outcome,[20],inactive
same,Potency,[11],inactive
same,outcome,[12],inactive
same,Potency,[13],inactive
same,Potency,[14],inactive
same,Potency,[15],inactive
CC(C)C[C@H](NC(=O)[C@H](CCc1ccccc1)NC(=O)CN1CCOCC1)C(=O)N[C@@H](Cc1ccccc1)C(=O)N[C@@H](CC(C)C)C(=O)[C@@]1(C)CO1,Potency,[1],0.0668 µM (active)
same,Potency,[16],0.106 µM (active)
same,Potency,[2],0.335 µM (active)
same,Potency,[3],0.211 µM (active)
same,Potency,[4],inactive
same,outcome,[17],inactive
same,outcome,[6],inactive
same,Potency,[7],inactive
same,outcome,[8],inactive
same,Potency,[18],inactive
same,outcome,[9],inactive
same,outcome,[10],inactive
same,Potency,[11],inactive
same,outcome,[12],inactive
same,Potency,[13],inactive
CC1=Nc2ccc3ccccc3c2C1(C)C,Potency,[16],inactive
same,Potency,[2],inactive
same,Potency,[3],inactive
same,Potency,[4],inactive
same,Potency,[5],19.3 µM (active)
same,outcome,[17],inactive
same,outcome,[6],inactive
same,Potency,[7],inactive
same,outcome,[19],inactive
same,outcome,[8],inactive
same,Potency,[18],inactive
same,outcome,[9],inactive
same,outcome,[10],inactive
same,outcome,[20],inactive
same,Potency,[11],inactive
same,outcome,[12],inactive
same,Potency,[13],inactive
COc1ncnc(NS(=O)(=O)c2ccc(N)cc2)c1OC,Potency,[16],inactive
same,Potency,[2],inactive
same,Potency,[3],inactive
same,Potency,[4],inactive
same,Potency,[5],inactive
same,outcome,[17],inactive
same,outcome,[6],inactive
same,outcome,[19],inactive
same,outcome,[8],inactive
same,outcome,[9],inactive
same,outcome,[10],inactive
same,Potency,[11],inactive
same,outcome,[12],inactive
same,Potency,[13],inactive
CC(=O)Oc1ccc([N+](=O)[O-])cc1CCl,Potency,[16],inactive
same,Potency,[2],inactive
same,Potency,[3],30.6 µM (active)
same,Potency,[4],inactive
same,Potency,[5],54.5 µM (active)
same,outcome,[17],inactive
same,outcome,[6],inactive
same,Potency,[7],inactive
same,outcome,[19],inactive
same,outcome,[8],inactive
same,Potency,[18],inactive
same,outcome,[9],inactive
same,outcome,[10],inactive
same,outcome,[20],inactive
same,Potency,[11],inactive
same,outcome,[12],inactive
same,Potency,[13],inactive
